Results from the supplement of paper PMC6555819.

Columns and labels:
Assay in all cases: PBM binding z-score (relative to random genomic background probes); higher = stronger binding; sequences stand for … in GC…GCGATTGACAGCGTAGAATGAAGG
[1] = tested on: PPARg:RXRa DBDmut IVT, anti-RXR (DBD mutation: RXRa K156A/R161A, NR concentration 270 nM, RXRa partner concentration 90 nM)
Summary of the method: (§1)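 Probes were double-stranded and carried 34-nt variable regions with direct-repeat seeds, single-nucleotide variants, half-site ablations and random human genomic background sequences, printed on custom Agilent 4×180K protein-binding microarrays. Arrays were incubated 1 h with ligand-free nuclear receptor dimers in PBS pH 7.4, 2% milk, 0.02% Triton X-100, 1 mM DTT, 0.2 mg/mL BSA and 0.4 mg/ml salmon testes DNA. Antibodies against each partner (one per run) detected binding, and scanned fluorescence was regression-normalized. Binding z-scores use the random background probes as reference.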

[2] = tested on: PPARg:RXRa IVT, anti-PPARg (NR concentration 270 nM, RXRa partner concentration 90 nM)
Summary of the method: as §1

[3] = tested on: PPARg DBDmut:RXRa IVT, anti-PPARg (DBD mutation: PPARg1 K132A/R137A, NR concentration 270 nM, RXRa partner concentration 90 nM)
Summary of the method: as §1

[4] = tested on: PPARg DBDmut IVT, anti-PPARg (DBD mutation: PPARg1 K132A/R137A, NR concentration 270 nM)
Summary of the method: as §1

[5] = tested on: PPARg homodimer (NR concentration 180 nM)
Summary of the method: as §1

[6] = tested on: PXR:RXRa (NR concentration 270 nM, RXRa partner concentration 90 nM)
Summary of the method: as §1

[7] = tested on: PXR homodimer (NR concentration 270 nM)
Summary of the method: as §1

[8] = tested on: RARa:RXR (NR concentration 270 nM, RXRa partner concentration 90 nM)
Summary of the method: as §1

[9] = tested on: RARa homodimer (NR concentration 270 nM)
Summary of the method: as §1

[10] = tested on: RARb:RXRa (NR concentration 270 nM, RXRa partner concentration 90 nM)
Summary of the method: as §1

[11] = tested on: RARb homodimer (NR concentration 270 nM)
Summary of the method: as §1

[12] = tested on: RARg:RXRa (NR concentration 270 nM, RXRa partner concentration 90 nM)
Summary of the method: as §1

[13] = tested on: RARg homodimer (NR concentration 270 nM)
Summary of the method: as §1

[14] = tested on: RXRa DBDmut IVT, anti-RXR (DBD mutation: RXRa K156A/R161A, NR concentration 90 nM)
Summary of the method: as §1

[15] = tested on: RXRa homodimer (NR concentration 180 nM)
Summary of the method: as §1

[16] = tested on: THRa:RXRa (NR concentration 90 nM, RXRa partner concentration 90 nM)
Summary of the method: as §1

[17] = tested on: THRa homodimer (NR concentration 90 nM)
Summary of the method: as §1

[18] = tested on: VDR:RXRa (NR concentration 270 nM, RXRa partner concentration 90 nM)
Summary of the method: as §1

[19] = tested on: VDR homodimer (NR concentration 270 nM)
Summary of the method: as §1

Sequence	PBM binding z-score [1]	PBM binding z-score [2]	PBM binding z-score [3]	PBM binding z-score [4]	PBM binding z-score [5]	PBM binding z-score [6]	PBM binding z-score [7]	PBM binding z-score [8]	PBM binding z-score [9]	PBM binding z-score [10]	PBM binding z-score [11]	PBM binding z-score [12]	PBM binding z-score [13]	PBM binding z-score [14]	PBM binding z-score [15]	PBM binding z-score [16]	PBM binding z-score [17]	PBM binding z-score [18]	PBM binding z-score [19]
TTACCAGGGTGAAAGGTCGTTGATGCACGCCTTG	2.27	4.77	0.849	0.523	3.33	4.25	0.522	5.93	0.262	2.59	2.58	3.82	1.48	0.566	6.13	2.9	0.639	3.28	1.87
GTACCAAGGTGAATAGGTGGTTGATGAGTAGGCG	1.79	1.93	0.268	-0.307	0.741	-0.428	0.469	-0.021	0.656	1.21	0.863	0.652	0.628	-0.536	0.63	1.3	0.799	-0.165	-0.0991
TGAATGAGGTTAAAGACCAGGGAACGTGGCGTCG	1.75	2.7	1.19	0.401	0.683	1.08	-0.0383	2.17	0.0679	1.84	0.539	1.91	0.92	0.895	2.95	2.14	0.297	1.09	0.179
CCACGGAGGACAACAGGAGGTCAGAGCTGCCAGA	-0.448	0.453	-0.512	-0.952	1.79	2.21	0.52	2.53	1.2	2.99	3.72	3.61	3.45	0.466	2.08	2.8	1.28	2.13	1.48
TAGCCTAGGTCATTGGGCCTGTATAGTACGCATC	2.39	3.03	-0.124	-0.181	1.46	1.65	-0.0817	2.37	-0.457	3.55	2.84	3.78	4.29	1.59	3.33	2.74	0.697	2.38	1.12
AGTCAAAGTTCAGGACGAGGTAACGTCAAGCACG	-0.313	1.89	0.047	-0.603	3.18	3.06	1.42	3.01	1.63	4.25	3.13	4.98	4.9	2.71	3.29	3.98	1.52	3.07	2.33
CATGCAGGGTCAGCTAGGCCAGAGTAGGGACGGC	0.734	1.98	0.517	-0.095	0.728	2.2	-0.234	3.27	-0.247	4.14	3.19	4.53	5.06	1.71	4.75	3	0.624	3.97	1.16
GCTACCAGGCCATTTGGGTCACTCAATGACGGGC	2.04	2.77	0.125	-0.407	-0.0143	0.976	0.553	0.919	-0.79	1.59	2.15	1.21	1.57	0.386	0.86	2.21	1.39	1.36	0.491
AGTCAAGGTTCACTAGGTAACGTAAGATTCAGCT	2.7	4.17	0.684	1.3	1.04	1.83	0.833	1.9	-0.0473	2.75	1.85	2.74	2.72	3.92	2.57	1.8	0.553	3.27	3.78
TGTCAAAGTTCAAAGGTAACGTAGGTATCCACAC	0.105	4.5	1.01	1.42	2.88	5.78	3.36	6.75	1.57	5.06	4.01	6.19	6.01	4.14	7.19	3.05	-0.392	5.15	3.97
CGTCCAATGTCAGAGAGGTCAGTGAATGCCGAGT	0.575	1.22	-0.469	-0.584	3.15	3.48	2.28	3.16	1.47	3.42	4.14	3.35	3.8	1.27	2.57	2.75	1.37	5.22	2.91
CCGACTGGGGCAAAGGTTACCATACTCAGTACGA	4.37	6	0.389	-0.153	1.16	2.32	-0.304	3.94	0.0257	2.4	2.22	3.52	1.78	0.712	3.67	1.78	-0.211	1.68	-0.204
GGAACGAGGGCAAAGTTGATACCATCTGTCGACG	3.89	3.91	0.382	-0.0769	0.593	1.61	0.644	2.09	0.0395	2.42	1.63	2.14	2.02	2.79	2.18	1.47	0.0828	–	2.09
CCTACTGGGCCACGAAAGGTCATTGAATCAGTGA	5.88	5.52	0.0728	-0.421	2.53	5.09	1.26	5.07	0.674	4.03	4.71	4.78	4.92	0.485	5.26	3.64	0.999	4.14	1.9
GATACAGGGACAGCTAGAGGCCAGAGTATGGAAA	-0.328	-0.138	-0.157	-0.323	0.377	-0.289	0.168	0.0222	0.173	0.833	0.97	0.522	1.01	-0.496	0.185	0.508	0.191	-0.526	-0.0729
CCTACTGGGCCAAAGTTCATTGATTCCAATGCTC	4.73	6.06	-0.1	-0.115	4.94	4.5	8.31	2.99	0.508	3.13	3.34	3.23	2.56	2.37	2.73	1.44	0.0374	3.24	3.96
TCTGCTAGGTCAACGACGGTCAGCTAATCTGCTA	3.89	3.94	0.0425	0.346	0.772	2.08	-0.714	2.4	-1.12	4.13	3.74	4.42	5.58	1.13	2.74	3.48	0.555	2	-0.198
AGAATGAGGTAACCAAAGATCAGGGAAACGCTTG	3.05	2.17	1.22	1.42	-0.124	0.0437	-0.0264	0.577	0.155	0.403	-0.385	0.568	0.561	-0.346	0.827	2.05	0.539	-0.129	-0.262
CCGACTGGGGCAAGGTTAGCATAACGCACAGCCA	2.73	2.99	-1.11	-0.288	0.409	-0.179	-0.316	-0.0446	-0.606	1.22	0.752	0.574	0.814	-0.5	0.57	0.333	-0.266	-0.429	-0.191
CCTACTGGGCCAAAAAGGTCTTTGATGCCGATAA	3.45	2.65	-0.719	-0.578	-0.284	-0.31	-0.67	-0.184	-0.777	0.422	0.452	-0.217	-0.013	-0.428	-0.121	-0.113	-0.671	-0.154	-0.382
ATCTCTAGGCAACAAGTTCAGTGAAAGAGAGGAC	0.952	0.456	0.856	0.154	0.297	0.875	1.52	0.335	0.376	1.32	1.5	0.455	0.889	0.344	0.308	0.961	0.49	1.82	2.1
TCATATAGGTAAATACTAGGTGAAAGTCCGATCT	4.28	4.37	1.5	1.37	1.15	0.747	0.389	1.15	1.65	0.482	0.493	0.573	0.709	1.89	1	1.49	0.718	1.19	0.521
TAGCCTAGGTCATGAGGGCCAGTATAGTGTCGGC	2.17	3.05	0.44	-0.29	0.909	1.6	-0.521	2.56	-0.556	3.8	3.01	4.06	4.57	0.234	3.23	3.04	0.958	3.51	0.404
CCCTACGGGTCACTCCAGGTTATAGCATCGGAGT	0.284	2.29	-0.814	-0.254	2.92	5.1	0.472	3.75	0.949	3.66	3.22	4.52	4.67	0.434	4.72	4.94	0.457	4.12	1.79
CCGACTGTGGCAAAGGTTACCATACTCAGTACGA	2.07	3.83	0.000701	-0.266	1.71	1.84	0.27	2.56	0.0109	1.9	2	2.04	1.17	0.804	2.6	1.4	0.0506	1.03	0.185
AGCTCTAGGTAAGACTCAGTTCAGTGAAGAACGC	2.37	0.56	-0.869	0.622	-0.0493	0.744	0.904	-0.0214	-0.00994	-0.0595	0.218	-0.161	-0.269	0.149	-0.208	0.465	0.312	0.321	1.14
CGTCCAAGGTCAAGGTCAGCGAAAGAGACTCGAA	3.83	4.71	0.201	-0.753	3.43	4.67	0.58	4.95	0.668	5.52	5.23	6.94	7.94	3.44	6.74	4.14	3.58	4.97	3.19
TTACCAAGGTGAGCTGAGGTCGTCGATCCAACTC	0.887	2.1	-0.228	-0.875	-0.188	3.92	0.167	1.43	-0.863	1.8	1.49	1.37	1.36	-0.22	1.75	4.74	2.4	3.49	1.02
TATACAGGCTCAAAGGCCAGAGTACGAATGTCGA	-0.518	0.865	0.383	0.281	-0.146	-0.262	-0.323	-0.258	0.14	0.95	0.737	0.637	0.897	-0.662	0.521	-0.176	-0.638	–	0.383
TCTTGTAGCTCAATAGAGGTTAAGAAAGTGCGCT	0.915	0.506	0.592	0.551	-0.185	2.46	-0.163	1.28	-0.147	0.573	0.952	0.354	0.113	0.261	0.994	1.27	-0.704	–	-0.137
